Experimental findings from PubChem BioAssay (NCATS) are described below.

A short description of test [1]: Quantitative High-Throughput drug screen in 47 multiple myeloma cell lines against the NCATS MIPE library collection: Karpas620_DSMZ cell viability assay (AID 1918959). Further: nearly all actives have a fitted effect of over 30% in size. In outline: (§1)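 Approved and investigational drugs from MIPE 4.0 were added by pin tool to 500 cells per well. After 48 hours at 37C, ATP-based CellTiter-Glo luminescence indicated remaining viability.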

Test [2] is described as follows: Quantitative High-Throughput drug screen in 47 multiple myeloma cell lines against the NCATS MIPE library collection: JIM1_ECACC cell viability assay (AID 1918964). In outline: (§2)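 CellTiter-Glo ATP luminescence gave viability after 48 h compound treatment at 37C of 500 multiple myeloma cells per well. Normalisation used DMSO-only wells as 100% and media-only wells as 0% viability; primary qHTS of approved and investigational drugs.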

Test [3] in a line: Quantitative High-Throughput drug screen in 47 multiple myeloma cell lines against the NCATS MIPE library collection: INA6_PLB cell viability assay (AID 1918965; further: nearly all actives have a fitted effect of over 55% in size). In outline: (§3)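 Inhibition of cell viability is measured here. Each line was plated at 500 cells per well, treated with MIPE 4.0 drugs, kept 48 hours at 37C, then assayed for ATP content by CellTiter-Glo luminescence.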

Test [4] is described as follows: Quantitative High-Throughput drug screen in 47 multiple myeloma cell lines against the NCATS MIPE library collection: JJN3_DSMZ cell viability assay (AID 1918966; further: nearly all actives have a fitted effect of over 50% in size). The gist of the method:
as §2

Test [5] can be described thus: Quantitative High-Throughput drug screen in 47 multiple myeloma cell lines against the NCATS MIPE library collection: KMS27_JCRB cell viability assay (AID 1918970). Further: nearly all actives have a fitted effect of over 30% in size. The note with it: KMS27 myeloma cells, CellTiter-Glo ATP viability, 48 h; viability (% of DMSO): at 45.8 µM (top of the series). In outline:
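CellTiter-Glo luminescence after 48 h drug exposure at 37 °C; 500 cells/well, 1536-well format, pin-tool compound addition; DMSO = 100%, media-only = 0% viability.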

Test [6] is described as follows: Quantitative High-Throughput drug screen in 47 multiple myeloma cell lines against the NCATS MIPE library collection: KMS12BM_JCRB cell viability assay (AID 1918971). Further: nearly all actives have a fitted effect of over 35% in size. The gist of the method: (§4)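 Steps: seed 500 cells per well; pin-transfer MIPE 4.0 library; incubate 48 h at 37C, 5% CO2, humidified; add CellTiter-Glo, 5 min room temperature; read luminescence.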
Test [7] can be described thus: Quantitative High-Throughput drug screen in 47 multiple myeloma cell lines against the NCATS MIPE library collection: KMS12PE_JCRB cell viability assay (AID 1918972). Further: nearly all actives have a fitted effect of over 30% in size. In outline:
as §3

Test [8] is described as follows: Quantitative High-Throughput drug screen in 47 multiple myeloma cell lines against the NCATS MIPE library collection: KMS26_JCRB cell viability assay (AID 1918975). Further: nearly all actives have a fitted effect of over 45% in size. The gist of the method: as §4
Test [9] in a line: Quantitative High-Throughput drug screen in 47 multiple myeloma cell lines against the NCATS MIPE library collection: MOLP8_DSMZ cell viability assay (AID 1918977). Further: nearly all actives have a fitted effect of over 45% in size. In outline: (§5)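 ATP-based luminescence (CellTiter-Glo, 5 min RT incubation) quantified surviving cells following two days' treatment with MIPE 4.0 agents at 37 °C, 5% CO2.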
Test [10] in a line: Quantitative High-Throughput drug screen in 47 multiple myeloma cell lines against the NCATS MIPE library collection: NCIH929_DSMZ cell viability assay (AID 1918978). Further: nearly all actives have a fitted effect of over 35% in size. The gist of the method:
as §5

Test [11] is described as follows: Quantitative High-Throughput drug screen in 47 multiple myeloma cell lines against the NCATS MIPE library collection: OCIMY1_PLB cell viability assay (AID 1918979). Further: nearly all actives have a fitted effect of over 35% in size. In outline:
as §5

Test [12] is described as follows: Quantitative High-Throughput drug screen in 47 multiple myeloma cell lines against the NCATS MIPE library collection: JIM3_ECACC cell viability assay (AID 1918963; further: nearly all actives have a fitted effect of over 35% in size). The gist of the method: as §1
Test [13] can be described thus: Quantitative High-Throughput drug screen in 47 multiple myeloma cell lines against the NCATS MIPE library collection: H1112_PLB cell viability assay (AID 1918967; further: nearly all actives have a fitted effect of over 30% in size). In outline: as §2
A short description of test [14]: Quantitative High-Throughput drug screen in 47 multiple myeloma cell lines against the NCATS MIPE library collection: Karpas25_ECACC cell viability assay (AID 1918968; further: nearly all actives have a fitted effect of over 35% in size). The gist of the method: as §2
Test [15] can be described thus: Quantitative High-Throughput drug screen in 47 multiple myeloma cell lines against the NCATS MIPE library collection: KMS20_JCRB cell viability assay (AID 1918973). Further: nearly all actives have a fitted effect of over 45% in size. In outline: as §2
Test [16] in a line: Quantitative High-Throughput drug screen in 47 multiple myeloma cell lines against the NCATS MIPE library collection: MMM1_PLB cell viability assay (AID 1918976). Further: nearly all actives have a fitted effect of over 35% in size. The gist of the method:
as §5

A short description of test [17]: Quantitative High-Throughput drug screen in 47 multiple myeloma cell lines against the NCATS MIPE library collection: KMM1_JCRB cell viability assay (AID 1918960). Further: nearly all actives have a fitted effect of over 30% in size. The gist of the method:
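500 cells/well; MIPE 4.0 library pinned in; 48 h, 37 °C, 5% CO2; CellTiter-Glo ATP luminescence. Controls: DMSO = 100% viability, medium only = 0%.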

Test [18] in a line: Quantitative High-Throughput drug screen in 47 multiple myeloma cell lines against the NCATS MIPE library collection: KMS21BM_JCRB cell viability assay (AID 1918974). The note with it: ATP luminescence, 48 h; viability: at 45.8 µM (top of the series). The gist of the method: as §2
A short description of test [19]: Quantitative High-Throughput drug screen in 47 multiple myeloma cell lines against the NCATS MIPE library collection: Karpas417_ECACC cell viability assay (AID 1918961). Particulars: Karpas417 myeloma viability, CellTiter-Glo ATP luminescence, 48 h; viability (% of DMSO): at 45.8 µM (top of the series). In outline: as §3
Background: In ATP-based viability assays light output follows the ATP content of the culture.

Test [20] can be described thus: Quantitative High-Throughput drug screen in 47 multiple myeloma cell lines against the NCATS MIPE library collection: KHM11_PLB cell viability assay (AID 1918962). Further: nearly all actives have a fitted effect of over 35% in size. The gist of the method:
as §1

Results filed as inconclusive are left out. The source made the active and inactive calls. The call rests on the fitted dose curve; in most records, active means well fitted curve in the direction sought with a large enough effect; inconclusive means small, poorly fitted or top-dose-only effect, or another doubt; inactive means no such curve, though single readings can be large; an effect the other way counts as inactive or inconclusive.
Potency means the concentration at half of the fitted maximal effect.

With `OC[C@@H](O)[C@@H](O)[C@H](O)[C@@H](O)CO`, the Potency entry in [1], in test [2], in test [3], in test [4], in test [5] and in test [6] was “inactive” each time. For the same compound, the Potency result in [7], in test [8], in [9], in test [10] and in [11] was “inactive” in each case.

For `C=CCNC1=C2C[C@@H](C)C[C@H](OC)[C@@H](O)[C@@H](C)C=C(C)[C@H](OC(N)=O)[C@@H](OC)C=CC=C(C)C(=O)NC(=CC1=O)C2=O`, the Potency in test [1] was 1870 nM (active); in test [12], 2640 nM (active); in [2] it was 662 nM (active); in test [3], 209 nM (active); in test [4], 332 nM (active); in [13], 14800 nM (active). Also, the Potency is 1480 nM (active) in [14]; 105 nM (active) in test [5]; 469 nM (active) in [6]; 83.3 nM (active) in test [7]; 1 nM (active) in [15]; 2350 nM (active) in test [8]. Also, the Potency in test [16] was 5900 nM (active); in test [9] it was 264 nM (active); in test [11], 1050 nM (active).

Turning to `COC(=O)[C@@H]1[C@H]2C[C@@H]3c4[nH]c5ccccc5c4CCN3C[C@@H]2CC[C@@H]1O`, the Potency entry in test [17], in test [12], in test [3], in [13], in [14] and in test [5] was “inactive” each time. Further, the Potency result in [7], in [8], in test [9] and in [10] was “inactive” in each case.

Turning to `COc1cc(OC)c(NC(=O)Nc2cc(C)on2)cc1Cl`, the Potency result in [1], in test [3], in test [13], in test [7], in test [8] and in test [10] was “inactive” in each case. For the same compound, the Potency in test [14] was 14800 nM (active).

With `N#Cc1c(NC(=O)c2cccc3ccccc23)sc2c1CCCC2`, the Potency in [17] was 296 nM (active); in test [12] it was 209 nM (active); in test [2], 187 nM (active); in [3], 296 nM (active); in [4], 2640 nM (active); in test [13], 418 nM (active). Also, the Potency was 743 nM (active) in test [14]; 20.9 nM (active) in test [5]; 526 nM (active) in [6]; 332 nM (active) in test [7]; 526 nM (active) in [18]; 3320 nM (active) in test [8]. For the same compound, the Potency in [16] is 5260 nM (active); in [10], 2350 nM (active).

As for `C[C@@H](Oc1ccc2[nH]nc(C=Cc3cnn(CCO)c3)c2c1)c1c(Cl)cncc1Cl`, the Potency result in test [17], in [19], in test [2], in test [5] and in test [7] was “inactive” in each case. Further, the Potency in [12] is 372 nM (active); in [3] it was 93.5 nM (active); in test [4] it was 8330 nM (active); in [14], 743 nM (active); in test [6], 23500 nM (active); in test [15], 4180 nM (active). In addition, the Potency is 8330 nM (active) in test [8]; 1870 nM (active) in [16]; 469 nM (active) in test [9]; 235 nM (active) in [10]; 11800 nM (active) in test [11].

Turning to `CCN1CCN(C(=O)N[C@H](C(=O)N[C@@H]2C(=O)N3C(C(=O)O)=C(CSc4nnnn4C)CS[C@@H]23)c2ccc(O)cc2)C(=O)C1=O`, the Potency result in test [17], in test [20], in test [12], in [13], in test [14] and in [7] was “inactive” throughout. In addition, the Potency result in test [15], in test [8], in test [10] and in test [11] was “inactive” throughout.

In the case of `Cn1cc(-c2cnn3c(N)c(Br)c([C@H]4CCCNC4)nc23)cn1`, the Potency in [17] was 372 nM (active); in [19], 132 nM (active); in test [20] it was 526 nM (active); in test [12], 1870 nM (active); in test [2], 118 nM (active); in test [3], 662 nM (active). Moreover, the Potency in test [4] was 590 nM (active); in [13] it was 2640 nM (active); in [14], 662 nM (active); in test [5], 1480 nM (active); in [6], 2960 nM (active); in test [7], 3720 nM (active). In addition, the Potency was 1480 nM (active) in [15]; 833 nM (active) in test [18]; 8330 nM (active) in test [8]; 662 nM (active) in [16]; 833 nM (active) in [9].
